Data as given in the supplement of paper PMC10849652.
Targets with a hit are over-represented here; the source holds about 7,900 in all. About 0.6% of all pairs of compound and target were hits. Values without a mark were called inactive.

Tests used:
Assay in all cases: log2 fold change, soluble protein after heating vs DMSO (PISA); higher = thermal stabilisation; K562 cells, 10 uM, 30 min; active = over 0.2 and 3.5 SD of the protein, either way, in both replicates (recomputed)
[1] = compound: C1=CC=C(C=C1)[C@H](COC2=CC3=C(C=C2)NC(=O)N3)NC(=O)C4=CC=CN(C4=O)CC5=CC(=C(C=C5)F)F
Summary of the method: (§1)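 Quantification of soluble protein used TMTpro 16plex LC-MS/MS, with channel sums equalised. Samples were the supernatant after 21,000xg for 90 min of pooled aliquots from K562 cells (2×10^6 cells/mL) treated with 10 μM compound for 30 min, heated for 3 min over 48°C-58°C, and extracted in PBS with 0.5% NP-40 at 4°C. Values, from duplicates, describe thermal stability against control samples on a log2 fold-change scale.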

[2] = compound: CC1=C(SC2=C1C(=N[C@H](C3=NN=C(N32)C)CC(=O)N)C4=CC=C(C=C4)Cl)C
Summary of the method: as §1

[3] = compound: CC1=C2C(=CC=C1)N=C(N(C2=O)C3=CC=CC=C3C)CN4C=NC5=C(N=CN=C54)N
Summary of the method: as §1

[4] = compound: Cc1sc2c(c1C)C(c1ccc(Cl)cc1)=N[C@@H](CC(=O)OC(C)(C)C)c1nnc(C)n1-2
Summary of the method: as §1

[5] = compound: c1ccc([C@@H]2C[C@H]2NC2CCNCC2)cc1
Summary of the method: as §1

UniProt P34913, sequence (P34913 whole entry, looked up): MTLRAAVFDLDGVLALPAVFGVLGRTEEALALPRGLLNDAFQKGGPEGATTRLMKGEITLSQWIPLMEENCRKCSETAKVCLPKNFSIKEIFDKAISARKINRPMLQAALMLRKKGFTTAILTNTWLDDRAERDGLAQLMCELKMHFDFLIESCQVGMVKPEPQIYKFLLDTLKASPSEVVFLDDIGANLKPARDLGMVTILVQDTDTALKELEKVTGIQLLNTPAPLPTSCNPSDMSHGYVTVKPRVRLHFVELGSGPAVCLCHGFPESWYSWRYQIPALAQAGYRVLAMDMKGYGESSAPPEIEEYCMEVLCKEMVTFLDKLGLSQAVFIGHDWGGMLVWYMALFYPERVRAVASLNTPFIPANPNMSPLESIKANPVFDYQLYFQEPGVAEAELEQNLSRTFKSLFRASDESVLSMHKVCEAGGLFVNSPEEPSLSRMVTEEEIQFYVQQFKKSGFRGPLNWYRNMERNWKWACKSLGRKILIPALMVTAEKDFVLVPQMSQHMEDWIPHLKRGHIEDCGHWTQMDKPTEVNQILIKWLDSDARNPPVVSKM
UniProt P09668, sequence (P09668 whole entry, looked up): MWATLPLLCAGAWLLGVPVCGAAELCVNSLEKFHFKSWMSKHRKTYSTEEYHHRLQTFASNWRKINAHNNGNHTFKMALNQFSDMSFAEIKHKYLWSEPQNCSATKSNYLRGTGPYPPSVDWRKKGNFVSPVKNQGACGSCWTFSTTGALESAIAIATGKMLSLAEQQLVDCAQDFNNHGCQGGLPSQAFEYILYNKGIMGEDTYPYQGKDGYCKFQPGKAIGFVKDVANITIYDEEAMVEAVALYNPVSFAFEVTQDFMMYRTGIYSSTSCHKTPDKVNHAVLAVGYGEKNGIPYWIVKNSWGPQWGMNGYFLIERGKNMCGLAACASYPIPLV
UniProt O75477, sequence (O75477 whole entry, looked up): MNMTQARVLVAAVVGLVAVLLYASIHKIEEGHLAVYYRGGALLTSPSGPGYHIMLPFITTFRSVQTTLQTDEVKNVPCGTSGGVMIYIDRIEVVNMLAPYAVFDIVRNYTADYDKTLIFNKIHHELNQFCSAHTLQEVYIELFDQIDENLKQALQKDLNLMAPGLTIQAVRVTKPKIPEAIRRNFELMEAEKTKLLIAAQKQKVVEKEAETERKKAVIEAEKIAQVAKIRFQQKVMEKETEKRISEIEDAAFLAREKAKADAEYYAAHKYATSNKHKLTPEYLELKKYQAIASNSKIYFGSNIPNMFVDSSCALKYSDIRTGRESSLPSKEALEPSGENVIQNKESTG
UniProt Q9UJU6, sequence (Q9UJU6 whole entry, looked up): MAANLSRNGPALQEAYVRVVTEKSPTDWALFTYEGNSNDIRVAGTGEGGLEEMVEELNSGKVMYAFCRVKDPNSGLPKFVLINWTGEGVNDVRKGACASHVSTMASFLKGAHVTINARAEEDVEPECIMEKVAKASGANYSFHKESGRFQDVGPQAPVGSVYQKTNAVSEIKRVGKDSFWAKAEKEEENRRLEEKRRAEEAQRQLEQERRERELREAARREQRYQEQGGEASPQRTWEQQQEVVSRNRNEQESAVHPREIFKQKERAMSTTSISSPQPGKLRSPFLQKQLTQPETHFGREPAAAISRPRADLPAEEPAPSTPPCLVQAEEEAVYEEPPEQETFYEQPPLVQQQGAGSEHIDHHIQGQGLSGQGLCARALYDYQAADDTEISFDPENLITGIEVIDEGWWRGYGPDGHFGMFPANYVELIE
UniProt Q96EV8, sequence (Q96EV8 whole entry, looked up): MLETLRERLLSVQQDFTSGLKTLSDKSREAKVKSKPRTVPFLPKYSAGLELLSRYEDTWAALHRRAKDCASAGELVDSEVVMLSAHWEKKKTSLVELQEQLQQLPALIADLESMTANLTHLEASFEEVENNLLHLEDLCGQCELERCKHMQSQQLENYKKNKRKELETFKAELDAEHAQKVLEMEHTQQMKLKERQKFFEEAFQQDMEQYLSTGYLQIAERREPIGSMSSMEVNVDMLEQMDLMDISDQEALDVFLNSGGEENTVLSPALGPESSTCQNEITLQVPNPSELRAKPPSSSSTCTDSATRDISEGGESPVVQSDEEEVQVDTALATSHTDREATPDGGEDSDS
UniProt Q8N3D4, sequence (Q8N3D4 whole entry, looked up): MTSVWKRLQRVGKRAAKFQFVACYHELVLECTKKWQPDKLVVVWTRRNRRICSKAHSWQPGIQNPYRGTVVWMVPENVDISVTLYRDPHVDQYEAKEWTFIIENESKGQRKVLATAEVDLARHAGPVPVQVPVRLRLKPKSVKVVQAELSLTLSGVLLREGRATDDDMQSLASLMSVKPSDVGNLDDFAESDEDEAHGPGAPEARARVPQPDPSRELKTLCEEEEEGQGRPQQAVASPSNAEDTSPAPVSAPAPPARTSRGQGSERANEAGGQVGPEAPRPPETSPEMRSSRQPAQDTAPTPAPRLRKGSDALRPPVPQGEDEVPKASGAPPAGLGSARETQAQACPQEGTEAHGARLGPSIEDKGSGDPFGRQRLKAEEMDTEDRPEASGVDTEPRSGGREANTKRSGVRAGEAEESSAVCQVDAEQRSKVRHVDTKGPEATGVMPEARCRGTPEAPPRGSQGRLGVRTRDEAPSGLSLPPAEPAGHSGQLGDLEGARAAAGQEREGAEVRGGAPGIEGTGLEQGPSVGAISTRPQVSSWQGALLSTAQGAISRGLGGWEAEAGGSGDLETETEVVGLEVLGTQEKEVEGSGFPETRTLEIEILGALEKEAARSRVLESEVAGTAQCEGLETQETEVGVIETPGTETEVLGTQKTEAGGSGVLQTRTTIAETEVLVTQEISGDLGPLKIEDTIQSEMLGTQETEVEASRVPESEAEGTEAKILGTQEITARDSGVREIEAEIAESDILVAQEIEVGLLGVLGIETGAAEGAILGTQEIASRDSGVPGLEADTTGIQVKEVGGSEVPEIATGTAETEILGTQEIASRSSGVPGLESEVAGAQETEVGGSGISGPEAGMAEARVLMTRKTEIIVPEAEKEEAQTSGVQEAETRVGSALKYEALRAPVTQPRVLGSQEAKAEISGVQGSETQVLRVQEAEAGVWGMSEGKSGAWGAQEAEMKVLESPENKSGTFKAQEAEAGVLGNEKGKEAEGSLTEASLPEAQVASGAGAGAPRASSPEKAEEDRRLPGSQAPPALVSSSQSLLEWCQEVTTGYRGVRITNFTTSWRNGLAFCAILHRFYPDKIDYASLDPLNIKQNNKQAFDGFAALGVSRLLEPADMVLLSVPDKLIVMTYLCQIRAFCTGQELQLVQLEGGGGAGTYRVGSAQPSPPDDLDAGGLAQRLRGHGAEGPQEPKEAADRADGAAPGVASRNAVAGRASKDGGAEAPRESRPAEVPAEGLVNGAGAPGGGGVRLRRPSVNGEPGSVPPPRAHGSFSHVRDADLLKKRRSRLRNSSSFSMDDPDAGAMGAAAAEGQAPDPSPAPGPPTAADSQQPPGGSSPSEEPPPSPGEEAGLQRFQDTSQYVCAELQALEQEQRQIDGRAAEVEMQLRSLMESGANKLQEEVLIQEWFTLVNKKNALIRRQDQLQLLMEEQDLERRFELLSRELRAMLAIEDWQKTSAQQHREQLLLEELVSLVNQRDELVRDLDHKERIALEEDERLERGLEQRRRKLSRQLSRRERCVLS
UniProt P09622, sequence (P09622 whole entry, looked up): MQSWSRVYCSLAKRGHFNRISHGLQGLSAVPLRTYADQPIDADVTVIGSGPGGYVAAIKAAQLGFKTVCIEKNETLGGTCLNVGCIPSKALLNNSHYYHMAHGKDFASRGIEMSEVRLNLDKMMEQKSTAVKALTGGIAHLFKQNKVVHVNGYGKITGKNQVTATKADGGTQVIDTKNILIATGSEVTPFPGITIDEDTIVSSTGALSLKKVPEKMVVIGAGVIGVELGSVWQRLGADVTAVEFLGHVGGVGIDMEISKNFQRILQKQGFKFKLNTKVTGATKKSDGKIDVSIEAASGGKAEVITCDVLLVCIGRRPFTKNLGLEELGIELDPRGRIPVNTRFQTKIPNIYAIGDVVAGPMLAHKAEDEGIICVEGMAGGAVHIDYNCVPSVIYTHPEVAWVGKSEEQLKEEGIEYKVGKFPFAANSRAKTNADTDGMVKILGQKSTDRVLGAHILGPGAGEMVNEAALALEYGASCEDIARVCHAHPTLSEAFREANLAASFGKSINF
UniProt Q9NXW2, sequence (Q9NXW2 whole entry, looked up): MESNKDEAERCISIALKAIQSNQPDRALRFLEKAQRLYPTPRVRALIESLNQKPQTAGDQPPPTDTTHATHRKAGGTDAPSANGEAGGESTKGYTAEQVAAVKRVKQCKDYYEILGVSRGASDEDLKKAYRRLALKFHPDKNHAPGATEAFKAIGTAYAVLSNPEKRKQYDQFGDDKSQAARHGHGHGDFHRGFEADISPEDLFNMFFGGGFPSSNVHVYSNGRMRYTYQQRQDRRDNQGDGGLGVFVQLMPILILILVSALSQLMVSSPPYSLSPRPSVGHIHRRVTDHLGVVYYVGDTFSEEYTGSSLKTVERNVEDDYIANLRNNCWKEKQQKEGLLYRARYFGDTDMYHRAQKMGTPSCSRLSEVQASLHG
UniProt Q9NYP7, sequence (Q9NYP7 whole entry, looked up): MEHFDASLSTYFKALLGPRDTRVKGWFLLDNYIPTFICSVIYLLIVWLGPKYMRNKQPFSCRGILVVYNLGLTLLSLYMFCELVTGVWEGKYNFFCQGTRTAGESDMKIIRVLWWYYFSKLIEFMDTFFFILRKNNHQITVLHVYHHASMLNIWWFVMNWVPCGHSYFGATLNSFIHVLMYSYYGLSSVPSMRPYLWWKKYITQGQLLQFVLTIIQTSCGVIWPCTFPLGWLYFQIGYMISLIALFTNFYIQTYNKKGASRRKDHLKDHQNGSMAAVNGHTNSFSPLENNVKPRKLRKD
UniProt P50402, sequence (P50402 whole entry, looked up): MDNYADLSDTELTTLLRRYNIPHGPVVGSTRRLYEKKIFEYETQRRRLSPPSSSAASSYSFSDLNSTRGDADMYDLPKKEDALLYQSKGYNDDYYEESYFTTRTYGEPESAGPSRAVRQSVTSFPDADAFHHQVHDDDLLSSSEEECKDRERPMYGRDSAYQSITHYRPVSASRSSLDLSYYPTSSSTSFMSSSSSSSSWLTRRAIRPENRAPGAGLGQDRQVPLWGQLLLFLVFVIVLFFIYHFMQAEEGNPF

Target	log2 fold change [1]	log2 fold change [2]	log2 fold change [3]	log2 fold change [4]	log2 fold change [5]
CWC27 (UniProt Q6UX04)	-0.039	0.097	0.103	-0.03	-0.001
FAM83D (UniProt Q9H4H8)	-0.068	0.027	0	0.045	0.06
CTSZ (UniProt Q9UBR2)	-0.003	0.009	0.032	0.039	-0.01
FAM114A2 (UniProt Q9NRY5)	-0.046	0.047	0.018	0.033	0.006
EPHX2 (UniProt E5RI53)	-0.024				
DHRS1 (UniProt Q96LJ7)	0.241	0.015	0.216	0.321	0.013
DCTPP1 (UniProt Q9H773)	0.022	0.029	-0.015	-0.043	0.009
DBNL isoform 3 (UniProt Q9UJU6)	-0.096	0.002	0.045	0.029	0.01
CTSH (UniProt P09668)	0	-0.046	-0.038	-0.035	0.055
DCAF10 (UniProt Q5QP82)	0.015	-0.018	0.056	0.013	-0.011
ECPAS (UniProt Q5VYK3)	-0.127	0.047	0.112	-0.032	-0.01
EEF1A1 (UniProt P68104)	0.112	0.212	-0.097	0.125	-0.471
CTSC (UniProt P53634)	0.018	-0.012	-0.039	-0.01	0.056
FAM241A (UniProt Q8N8J7)	-0.046	0.034	0.041	0	0.008
FADS1, A0A0A0MR51	-0.051	0.026	0.026	-0.005	-0.038
EMD (UniProt P50402)	0.016	0.022	0.059	0.058	0.031
DHFR (UniProt P00374)	-0.077	-0.014	0.083	0.058	0.396
DPYSL2 (UniProt Q16555)	-0.012	0.072	0.093	0.01	0.014
DHX36 (UniProt Q9H2U1)	0.037	-0.087	-0.094	0.091	0.015
EFCAB14 (UniProt O75071)	0.045	-0.293 (active)	0.016	0.018	0.321
EFL1 (UniProt Q7Z2Z2)	-0.042	0.051	0.083	0.008	-0.017
FAM160A2 isoform 2 (UniProt Q8N612)	-0.027	-0.054	0.343	0.148	-0.344
EPHX2 (UniProt P34913)	-0.015	0.091	0.052	0.143	-0.002
EXTL2 (UniProt Q9UBQ6)	0.028	0.106	0.003	0.316 (active)	-0.211
EZH2 isoform 2 (UniProt Q15910)	0.023	-0.056	-0.14	0.016	-0.034
ESYT1 isoform 2 (UniProt Q9BSJ8)	-0.063	-0.046	0.018	0.008	-0.046
CTSB (UniProt P07858)	-0.015	-0.024	0.019	-0.024	-0.035

Target	log2 fold change [1]	log2 fold change [2]	log2 fold change [3]	log2 fold change [4]	log2 fold change [5]
DNAJB1 (UniProt M0R128)	-0.843 (active)	0.006	0.106	0.078	0.061
CTSL (UniProt P07711)	-0.017	-0.07	0.015	0.031	0.104
DOLPP1 (UniProt Q86YN1)	-0.028	0.02	-0.107	0.062	0.153
ERLIN1 (UniProt O75477)	-0.007	-0.036	0.002	-0.038	-0.026
DDB1 (UniProt Q16531)	0.023	-0.003	0.01	0	0.016
EED, A0A5F9ZI63	0.002	0.011	0.03	-0.029	-0.006
DNAJC24 (UniProt Q6P3W2)	0.05	0.072	0.025	-0.002	0.054
DNAJC1 (UniProt Q96KC8)	-0.024	0.054	0.08	-0.015	0.052
DCUN1D1 (UniProt Q96GG9)	-0.011	0.064	0.073	-0.033	0.003
DTNBP1 (UniProt Q96EV8)	-0.033	0.031	0.02	0.001	0.013
EHD2 (UniProt Q9NZN4)	-0.018	0.049	0.022	-0.019	-0.049
E2F4 (UniProt Q16254)	0.006	0.039	0.098	0.022	-0.001
ERLIN2 (UniProt O94905)	-0.025	-0.048	-0.038	0.006	-0.044
DCAF6 isoform 3 (UniProt Q58WW2)	0.04	-0.017	0.003	0.032	0.027
DNAJC7 (UniProt Q99615)	-0.045	0.043	0.072	-0.013	0
DIAPH1 (UniProt O60610)	-0.073	-0.027	0.026	0.049	-0.018
EDC3 (UniProt Q96F86)	-0.198	0.12	0.019	0.063	0.026
EHBP1L1 (UniProt Q8N3D4)	-0.016	0.065	0.052	-0.022	-0.051
DMAC1 (UniProt Q96GE9)	0.058	-0.041	0.05	-0.085	0.023
FAM50A (UniProt Q14320)	-0.026	0.032	0.033	-0.025	0.007
DNAH5 (UniProt Q8TE73)	0.074	0.023	0.08	0.139	0.062
EXOC7 (UniProt Q9UPT5)	-0.063	-0.001	0.035	0.07	-0.014
DNAJB12 (UniProt Q9NXW2)	-0.044	0.027	0.081	-0.011	0.011
FAM177A1 isoform 2 (UniProt Q8N128)	-0.073	0.047	0.17	-0.002	0.028
ELOVL5 isoform 2 (UniProt Q9NYP7)	-0.056	0.021	0.016	-0.074	0.033
EXOSC10 (UniProt Q01780)	0.162	0.184	0.284	0.03	-0.041
DLD (UniProt P09622)	0.016	0.006	-0.005	-0.016	0.044
